# GCN5L2 inh = blocks human GCN5L2 histone acetyltransferase. Q92830. GCN5L2 HAT assay, ThioGlo1 CoA-SH fluorescence. Potency, µM (doses to about 58.9 µM), usual class: inhibitors. actives 0.21% (n = 390,000). AID 504327
# Target sequence (Q92830 whole entry, looked up): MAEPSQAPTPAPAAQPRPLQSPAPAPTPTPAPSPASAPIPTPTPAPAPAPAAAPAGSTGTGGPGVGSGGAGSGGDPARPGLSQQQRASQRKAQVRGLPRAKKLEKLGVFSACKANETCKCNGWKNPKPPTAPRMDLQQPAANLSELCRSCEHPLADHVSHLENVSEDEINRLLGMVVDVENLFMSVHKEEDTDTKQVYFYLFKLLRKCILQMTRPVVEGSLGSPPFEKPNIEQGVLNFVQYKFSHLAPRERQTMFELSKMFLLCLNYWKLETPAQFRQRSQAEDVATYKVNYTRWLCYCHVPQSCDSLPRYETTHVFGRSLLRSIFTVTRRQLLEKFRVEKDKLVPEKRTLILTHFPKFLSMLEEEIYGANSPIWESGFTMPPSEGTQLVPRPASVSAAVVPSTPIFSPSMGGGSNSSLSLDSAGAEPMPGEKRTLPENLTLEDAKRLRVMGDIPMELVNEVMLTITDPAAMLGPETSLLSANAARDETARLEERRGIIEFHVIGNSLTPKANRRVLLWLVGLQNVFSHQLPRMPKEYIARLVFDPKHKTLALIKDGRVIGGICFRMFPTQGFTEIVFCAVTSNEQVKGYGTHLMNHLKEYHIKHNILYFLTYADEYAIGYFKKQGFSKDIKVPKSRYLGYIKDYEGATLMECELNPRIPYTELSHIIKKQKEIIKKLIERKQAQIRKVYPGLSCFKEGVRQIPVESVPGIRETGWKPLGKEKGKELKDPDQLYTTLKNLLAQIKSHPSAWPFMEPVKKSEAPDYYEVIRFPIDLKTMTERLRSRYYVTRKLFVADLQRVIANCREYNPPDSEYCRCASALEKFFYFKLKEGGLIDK
#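 GCN5L2 (20 nM) in 50mM HEPES pH 7.5, 0.1mM EDTA, 0.01% Tween-20 preincubated 15 min with compounds at room temperature. Reaction started with H3(1-25) 75uM, acetyl-CoA 70uM, ThioGlo1 50uM; CoA-thiol fluorescence (Ex340/Em540) read at 0 and 20 min.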
# GLS inhibitor = blocks human kidney-isoform glutaminase activity; GLS enzymatic activity, qHTS titration; AID 624170; Potency, µM (titrated, usually from 45.5 µM), usual class: inhibitors; actives 0.21% (n = 410,000)
#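 Enzyme dispensed in phosphate buffer (45 mM, pH 8.2, 0.02% Tween-20), compounds pinned in, then 1 mM L-glutamine solution and the glutamate oxidase–HRP–Amplex Red mix added; fluorescence read immediately and again after 30 min at room temperature.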
# PLK1 PBD inh = PLK1 (human) polo-box domain binding inhibition; P53350; Plk1 PBD binding of FITC phosphopeptide, fluorescence polarization; Potency, µM, most hits filed as inhibitors; actives 2.8% (n = 360,000); AID 720504; also: series mostly up to about 57 µM; nearly all actives have a fitted effect of over 65% in size
# VDR inhibitor = vitamin D3 receptor (human) inhibition. P11473. VDR-SRC2-3 peptide fluorescence polarization, 2 h. Potency, µM, hits mostly inhibitors. actives 0.93% (n = 400,000). AID 504847
#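 The screen uses fluorescence polarization to detect compounds that interfere with recruitment of the SRC2-3 coactivator peptide to VDR; plates are read after 2 h at room temperature.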
# PI4K2A inh = inhibitors of human PI4K2A; actives 0.13% (n = 420,000); activity change, negative = inhibition, % at 76.9 µM; purified PI4K2A, ADP-Glo luminescence, 1 h; stronger effect = lower value; AID 1346378; in the data active = activity change below about -50%; inconclusive = mostly about -30% to -49%
#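 PI4K2A activity was measured by ADP-Glo luminescence: enzyme (4 ug/mL stock) and phosphatidylinositol (1.2 mM stock) in Tris pH 7.5/MgCl2/EGTA/Triton X-100 buffer were reacted with ATP (300 microM stock) for one hour at ambient temperature.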
# Numbers stand for hits; . = inactive; ? = inconclusive; / = no result shown; ! = a repeat was not active. The list is not random: actives were taken first. Their share in the collection is about 3.1%. Unless noted, calls follow the shape of the dose curve; as a rule, active = well fitted curve in the direction sought with a large enough effect; inconclusive = small, poorly fitted or top-dose-only effect, or another doubt; inactive = no such curve, though single readings can be large; an effect the other way counts as inactive or inconclusive.
SMILES,GCN5L2 inh,GLS inhibitor,PLK1 PBD inh,VDR inhibitor,PI4K2A inh
S=c1[nH]nc(-c2cccs2)n1/N=C/c1c(Cl)cccc1Cl,.,.,6.7µM,?,.
CCOc1ccc(-n2c(N)c(C(=O)N3CCN(C)CC3)sc2=S)cc1,.,.,.,.,.
CCCCCCC(=O)N(O)C1CC(=O)N(c2ccc(Cl)cc2)C1=O (centres undefined),.,.,?,?,.
C/C(N)=C(/C#N)C(=O)CSc1ncnc2ccccc12,.,.,26.7µM,.,.
COc1ccccc1N1CCN(C(=O)c2cc3c(C)nn(-c4ccccc4)c3s2)CC1,/,/,/,/,.
COc1ccc(-n2ncc(C(=O)N3CCN(c4ccccn4)CC3)c2C2CCN(C(=O)OC(C)(C)C)CC2)cc1,.,.,/,.,.
CC(C)C[C@H]1COc2cccc(N3CCSCC3)c2S(=O)(=O)N1C,/,/,/,/,.
COCCC(=O)N1CCC(Oc2ccc(C(=O)N3CCCCCC3)cc2)CC1,.,.,11µM,?,.
COc1cccc(NC=C2C(=O)OC3(CCCCC3)OC2=O)c1,.,.,.,.,.
O=C(CC(=O)NCc1ccc(Cl)cc1)NCc1ccc(Cl)cc1,.,.,.,.,.
CCC(N)(C(=O)O)c1ccc(C(=O)O)cc1 (centres undefined),.,/,/,.,/
O=C(Nc1ccccc1)OCCN1CCCC12CCC(c1ccccc1)CC2 (centres undefined),/,/,/,/,.
CCOc1ccc(-c2c(C(=O)N/N=C/c3ccoc3)nnn2-c2nonc2N)cc1,.,.,.,.,.
Cc1ccc(-n2c(N)c(C(N)=O)sc2=S)c(C)c1,.,.,6.7µM,89.1µM,.
S=c1[nH]c2ccc(Cl)cc2[nH]1,.,.,11µM,?,.
CC1NC(=O)NC1CCCCC(=O)O (centres undefined),.,.,11µM,.,.
O=C(O)c1cc(O)c2c(c1)[C@@H]([C@H]1c3cc(C(=O)O)cc(O)c3C(=O)c3c(O[C@@H]4O[C@H](CO)[C@@H](O)[C@H](O)[C@H]4O)cccc31)c1cccc(O[C@@H]3O[C@H](CO)[C@@H](O)[C@H](O)[C@H]3O)c1C2=O,0.63µM,1.8µM,2.7µM,.,-64
COc1ccccc1S(=O)(=O)Cc1ccc(C(=O)N2CCN(c3ccccn3)CC2)o1,.,.,27µM,?,.
CCN(CC)c1nn2c(=O)c(C(=O)NCc3ccc(OC)cc3OC)cnc2s1,.,.,/,.,.
CCOC(=O)NC[C@@]1(C(=O)OC)CC(=O)N(C)[C@@H]1c1ccccc1,/,/,/,/,.
CCOc1ccc(-c2nc(=S)[nH][nH]2)cc1,.,.,.,.,.
CCOC(=O)c1sc(NC(=O)c2cc(-c3ccccc3)nc3ccccc23)c(C#N)c1C,?,.,2.99µM,.,.
COc1ccc(Cn2c(NC(=O)c3ccccc3)nc(Cc3ccccc3)c2Cc2ccccc2)cc1,/,/,/,/,.
CN(C)S(=O)(=O)c1ccc(=S)[nH]c1,.,.,24µM,.,.
COc1ccc(S(=O)(=O)Cc2ccc(C(=O)NC(C)C)o2)cc1,.,.,21µM,?,.
SMILES,GCN5L2 inh,GLS inhibitor,PLK1 PBD inh,VDR inhibitor,PI4K2A inh
CCN1CCCCC(NC(=O)COCc2ccccc2)C1=O (centres undefined),/,/,/,/,.
C/C(C=NNC(=O)CSc1nnc(-c2ccccc2)n1-c1ccc(C)cc1)=C\c1ccco1,/,/,/,/,.
Cc1ccccc1-c1cncnc1NCc1ccccc1,.,/,/,.,/
O=C(NNC(=O)c1cccnc1)Nc1ccc(Cl)c(Cl)c1,.,.,.,.,.
CC1=C(/C=C/C(=C/C=C/C(C)=C/C(=O)O)c2ccc(C)cc2)C(C)(C)CCC1,.,/,/,22.4µM,/
C[C@H]1COc2cc(Br)ccc2S(=O)(=O)N1Cc1cn(Cc2ccccc2)nn1,/,/,/,/,.
CCN(CC)S(=O)(=O)c1nnc(NC(=O)COc2ccccc2F)s1,.,.,/,.,.
CC1CCN(C(=O)Cn2cc(SCc3ccccc3)c3ccccc32)CC1,.,.,/,.,.
COc1ccc(CC(=O)Nc2cc(S(=O)(=O)N3CCOCC3)ccc2N2CCOCC2)cc1OC,/,.,.,.,.
O=C(/C=C/c1ccccc1)CCN1CCOCC1,/,.,21.2µM,39.8µM,.
CCN1C(=O)S/C(=C/c2c(OCc3ccc(C(=O)O)cc3)ccc3ccccc23)C1=O,?,.,37.7µM,?,.
Cc1ccc(C(C)NC(=O)c2cccnc2)cc1 (centres undefined),/,.,.,.,.
COc1ccc(-c2csc(Nc3ccc(S(N)(=O)=O)cc3)n2)cc1OC,.,.,8.4µM,.,.
COc1cccc(C2=Nc3cccc4cccc(c34)N2)c1,.,11.2µM,.,.,.
NC(=O)C1(N2CCCCC2)CCN(C(=O)c2ccc(-n3cnnn3)cc2)CC1,.,.,27µM,.,.
CCCNC(=O)c1ccc2nc(-c3ccccc3)c(-c3ccccc3)nc2c1,.,.,?,.,.
COc1ccc(C(F)(F)F)cc1NC(=O)C(OC(=O)CNC(=O)c1ccccc1)c1ccccc1 (centres undefined),/,/,/,/,.
Cc1ccc(/C=c2\sc3nc(-c4cccs4)nn3c2=O)o1,?,.,.,35.5µM,.
Cc1c(C)c2c(OCC(=O)NCC(=O)NCC(=O)O)cc3c(c2oc1=O)CCC(C)(C)O3,.,?,12µM,?,.
O=c1cc(-c2ccccc2)[nH]n1-c1ccc([N+](=O)[O-])cc1,.,.,21µM,.,.
CCc1ccc(C(=O)CSc2n[nH]c(C)n2)cc1,.,.,27µM,?,.
COc1ccccc1C(=O)NCCNC(=O)c1ccco1,.,.,27µM,.,.
O=C(O)c1cc(N/N=C/c2c[nH]c3ccccc23)ccc1Cl,.,14.1µM,?,?,.
C/C(=N\NC(=O)CN(c1ccccc1Br)S(C)(=O)=O)c1cccs1,.,.,26.7µM,.,.
CCN(Cc1ccccc1)C(=O)CCS(=O)(=O)c1ccc2c(c1)NC(=O)CO2,.,.,21µM,.,.
SMILES,GCN5L2 inh,GLS inhibitor,PLK1 PBD inh,VDR inhibitor,PI4K2A inh
CCCCOc1ccc(C(=O)NC2CCCCN(Cc3ccc(Cl)cc3)C2=O)cc1 (centres undefined),/,/,/,/,.
Cc1ccc(Nc2c(-c3c[nH]c4ccccc34)nc3ccccn23)cc1,.,.,/,.,.
[N-]=[N+]=Nc1ccc(C(=O)CSC[C@H](NC(=O)CC[C@H](N)C(=O)O)C(=O)NCC(=O)O)cc1,7.94µM,/,/,44.7µM,.
COc1ccc(CCNC(=S)N2CCC(C(N)=O)CC2)cc1,.,.,33.6µM,.,.
Cc1cc(OC(=O)c2c(F)cc(F)cc2F)nc(C)n1,.,.,21µM,.,.
CCCNC(=O)c1nc(C)n(-c2cc(Cl)cc(Cl)c2)n1,.,.,.,.,.
CCCCc1ccc(CC(=O)Nc2cc(S(=O)(=O)N3CCOCC3)ccc2O)cc1,.,.,15µM,?,.
Cc1ccc2nc(-c3ccc(N=Nc4cc(S(=O)(=O)O)c5ccccc5c4O)cc3)sc2c1S(=O)(=O)O,/,/,/,.,/
Cc1cccc(NC(=O)/C(C#N)=C/c2ccc(Cl)cc2)n1,.,.,.,.,.
O=C(Cn1c(/C=C/c2ccccc2)nc2ccccc21)Nc1ccc(F)cc1,.,?,18.9µM,?,.

# Source: PubChem
